# The full ranking holds about 140,000 sequences; the median of “enrichment ratio after two sorts for PhoP signalling” is about 0, and the highest 2% start at about 11. Shown is part of a subset that was picked to be rich in the highest values.
# B1: PhoQ; a variant is named by its letters at X, in order, P23837 (parent)
# chain: MKKLLRLFFPLSLRVRFLLATAAVVLVLSLAYGMVALIGYSVSFDKTTFRLLRGESNLFYTLAKWENNKLHVELPENIDKQSPTMTLIYDENGQLLWAQRDVPWLMKMIQPDWLKSNGFHEIEADVNDTSLLLSGDHSIQQQLQEVREDDDDAEMTHSVAVNVYPATSRMPKLTIVVVDTIPVELKSSYMVWSWFIYVLSANLLLVIPLLWVAAWWSLRPIEALAKEVRELEEHNRELLNPATTRELTSLVRNLNRLLKSERERYDKYRTTLTDLTHSLKTPLXXLQXXLRSLRSEKMSVSDAEPVMLEQISRISQQIGYYLHRASMRGGTLLSRELHPVAPLLDNLTSALNKVYQRKGVNISLDISPEISFVGEQNDFVEVMGNVLDNACKYCLEFVEISARQTDEHLYIVVEDDGPGIPLSKREVIFDRGQRVDTLRPGQGVGLAVAREITEQYEGKIVAGESMLGGARMEVIFGRQHSAPKDE
# Variants of: B1
# Assay: enrichment ratio after two sorts for PhoP signalling (ratio (wild type AVST 3.29)); higher = more functional
# Conditions: with PhoP (E. coli)
row,Variant,enrichment ratio
1,HFAL,≤ 0.25
2,SCRE,≤ 0.25
3,DVLL,≤ 0.25
4,NASE,≤ 0.25
5,TESE,20
6,AISE,2.44
7,SESE,24.9
8,KASE,≤ 0.25
9,QESE,≤ 0.25
10,TISE,24.4
11,DDSE,1.96
12,TASE,11.3
13,RISE,≤ 0.25
14,NESE,≤ 0.25
15,SLSE,1.48
16,HLPY,≤ 0.25
17,MSKE,≤ 0.25
18,YPSK,≤ 0.25
19,TVFP,≤ 0.25
20,VDTN,≤ 0.25
21,LNSE,≤ 0.25
22,SDSE,≤ 0.25
23,GNSE,≤ 0.25
24,SPSE,≤ 0.25
25,SNSE,16.4
26,NVSE,≤ 0.25

row,Variant,enrichment ratio
1,TVSE,14.1
2,DPSE,≤ 0.25
3,SQSE,11.4
4,SRSE,≤ 0.25
5,SISE,12.6
6,KYSE,≤ 0.25
7,FFRE,≤ 0.25
8,EVVH,≤ 0.25
9,TGPK,≤ 0.25
10,GKHW,≤ 0.25
11,FNVA,≤ 0.25
12,KTII,≤ 0.25
13,TGSE,7.38
14,SGSE,15.4
15,GGSE,≤ 0.25
16,IEKG,≤ 0.25
17,LARL,≤ 0.25
18,SSPS,≤ 0.25
19,YHLR,≤ 0.25
20,MSYD,≤ 0.25
21,MSWI,14.1
22,MSYI,12.1
23,MSPM,≤ 0.25
24,MSTA,≤ 0.25
25,MSYK,≤ 0.25
26,MSCI,16.7

row,Variant,enrichment ratio
1,MSCS,0.763
2,MSPI,≤ 0.25
3,MSWM,23.7
4,MSCA,0.541
5,MSGM,6.76
6,KTWF,≤ 0.25
7,YIVR,≤ 0.25
8,DSYR,≤ 0.25
9,WDLV,≤ 0.25
10,SPGS,≤ 0.25
11,AEGC,2.22
12,MSSF,0.41
13,MAFL,12.9
14,MSAS,12.6
15,MSSM,11.9
16,NAFL,0.25
17,MSFY,12.3
18,WIAS,≤ 0.25
19,MSFD,≤ 0.25
20,KAFL,≤ 0.25
21,MSAT,7.26
22,KSFY,≤ 0.25
23,MSQM,≤ 0.25
24,PAHY,≤ 0.25
25,AKLK,≤ 0.25
26,MEND,≤ 0.25

row,Variant,enrichment ratio
1,PTHW,≤ 0.25
2,AVIT,1.3
3,MIMD,≤ 0.25
4,LLDF,≤ 0.25
5,NAWF,≤ 0.25
6,PFLK,≤ 0.25
7,RPFK,≤ 0.25
8,MSLM,15.9
9,MSHQ,12
10,MSFC,14.1
11,MSGR,≤ 0.25
12,MSTC,1.5
13,MSTD,≤ 0.25
14,MSLF,1.86
15,MSFA,2.31
16,MSHP,≤ 0.25
17,MSLA,5.33
18,MSGD,≤ 0.25
19,MSGI,17.5
20,IAPP,≤ 0.25
21,NMIK,≤ 0.25
22,DCGT,≤ 0.25
23,EMPS,≤ 0.25
24,NEEL,≤ 0.25
25,MHMN,≤ 0.25
26,NGVW,≤ 0.25

row,Variant,enrichment ratio
1,MSTI,18.2
2,MSGG,≤ 0.25
3,KSFL,≤ 0.25
4,MSLY,0.424
5,MRHM,≤ 0.25
6,MSHM,22
7,KSHM,≤ 0.25
8,MSCF,1.71
9,MSFL,13.3
10,MSGQ,14.3
11,MSGA,0.29
12,MEFL,8.98
13,SKYM,≤ 0.25
14,CCSC,≤ 0.25
15,FTRK,≤ 0.25
16,MDDW,≤ 0.25
17,ADPG,≤ 0.25
18,VPPG,≤ 0.25
19,LIYG,≤ 0.25
20,MSTW,≤ 0.25
21,MSCE,≤ 0.25
22,MSWL,14.4
23,MSEL,≤ 0.25
24,MSRL,≤ 0.25
25,MSCV,15.3
26,GKQS,≤ 0.25

row,Variant,enrichment ratio
1,SDCI,4.22
2,QYNK,≤ 0.25
3,GGPL,≤ 0.25
4,SNVY,1.11
5,AKII,13.6
6,ADII,1.41
7,KAII,≤ 0.25
8,AAII,12.4
9,NAII,≤ 0.25
10,KKII,≤ 0.25
11,DMTW,≤ 0.25
12,IQGQ,≤ 0.25
13,GIPQ,≤ 0.25
14,CVSL,≤ 0.25
15,GTSL,9.63
16,KQSL,≤ 0.25
17,TTSL,17.6
18,CTSL,11.6
19,YTSL,≤ 0.25
20,TVPF,≤ 0.25
21,QVGW,2.43
22,EDEG,≤ 0.25
23,FEDM,≤ 0.25
